Sm TGR inh – qHTS Assay for the Inhibitors of Schistosoma Mansoni Peroxiredoxins; purified TGR, DTNB reduction, TNB absorbance 405 nm; Potency, µM (doses to about 114 µM), without a hit: at the top dose activity change, negative = inhibition, actives largely listed as inhibitors; 360,000 compounds, 3% hits; also: nearly all actives have a fitted effect of over 60% in size
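Kinetic colorimetric format: TGR-catalysed, NADPH-driven DTNB reduction monitored via TNB absorbance. Enzyme dispensed at 20 nM; compound exposure 15 min at room temperature before reaction start.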
AmpC inh detg – qHTS Inhibitors of AmpC Beta-Lactamase (assay with detergent); Potency, µM (top dose mostly 114 µM), inactives show at the top dose activity change, negative = inhibition, most hits filed as inhibitors; 370,000 compounds, 0.041% hits; AmpC hydrolysis of nitrocefin, absorbance 480 nm, 0.01% Triton; P00811; AID 485294, 2010;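 also: 0% = no-compound wells and -100% = no-enzyme wells; nearly all actives have a fitted effect of over 25% in size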
Target sequence (P00811 whole entry, looked up): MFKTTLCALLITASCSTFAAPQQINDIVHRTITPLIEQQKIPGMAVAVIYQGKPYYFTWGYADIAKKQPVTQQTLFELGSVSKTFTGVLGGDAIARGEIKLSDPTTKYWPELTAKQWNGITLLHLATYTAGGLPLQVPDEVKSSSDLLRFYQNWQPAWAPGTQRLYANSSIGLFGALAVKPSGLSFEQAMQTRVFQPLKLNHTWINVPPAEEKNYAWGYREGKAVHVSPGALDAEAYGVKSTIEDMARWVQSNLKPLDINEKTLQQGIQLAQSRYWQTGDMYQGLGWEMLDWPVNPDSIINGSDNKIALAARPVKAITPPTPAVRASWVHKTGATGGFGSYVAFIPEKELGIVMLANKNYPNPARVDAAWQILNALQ
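AmpC (5.3 nM in the dispensed reagent) in 20 mM phosphate pH 7.0 with 0.01% (detergent screen) or 0.0001% Triton X-100 was preincubated with compounds for 15 min at room temperature. Nitrocefin was then added from an 800 uM solution, and hydrolysis was followed at 480 nm.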
AmpC no deterg – qHTS Inhibitors of AmpC Beta-Lactamase (assay without detergent). P00811. AmpC nitrocefin hydrolysis, absorbance 480 nm, 0.0001% Triton. Potency, µM (titrated, usually from 57.1 µM), inactives show at the top dose activity change, negative = inhibition, hits mostly inhibitors. 330,000 compounds, 0.52% hits. AID 485341, 2010;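 also: plate controls were no compound for no effect and no enzyme for full effect; nearly all actives have a fitted effect of over 20% in size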
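20 mM phosphate pH 7.0 + 0.01% (detergent screen) or 0.0001% Triton X-100; 5.3 nM AmpC reagent; cpd preinc 15 min RT; nitrocefin (800 uM stock) to start; A480 q20 s × 4 min; Activity was normalised to no-enzyme and no-compound control wells.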
Active calls of the source: *; ? = inconclusive; . = no result shown; [ ] = remark or other dose. Sampled rows, rich in hits. Any-hit rate of the full collection: about 3.3%. Calls follow the shape of the dose curve; as a rule, active = well fitted curve in the direction sought with a large enough effect; inconclusive = small, poorly fitted or top-dose-only effect, or another doubt; inactive = no such curve, though single readings can be large; an effect the other way counts as inactive or inconclusive. Unless noted, % is scaled to controls: 0 for no effect and ±100 for the full control effect; potency is read from the fitted curve at half-maximal effect.

SMILES | Sm TGR inh | AmpC inh detg | AmpC no deterg
N#Cc1ccc(OC(=O)Cc2ccsc2)cc1 | 62% | -7% | 3%
COc1ccc(Br)cc1CN(C)C(C)C(=O)Nc1cccc(C(C)=O)c1 (stereo unspecified) | 22µM* | 6% | 58%
CCc1ccc(CN2CCCC(CNS(=O)(=O)c3ccc(OC)cc3)C2)cc1 (stereo unspecified) | 7% | 7% | 58%
O=c1cc(CN2CCN(c3ccccc3F)CC2)c2cc3c(cc2o1)CCCC3 | ? | -1% | -28%
O=C(c1ccccc1)c1cc(Cl)ccc1N1C(=O)C=CC1=O | 0.79µM* | ? | -43%[11.4 µM]
Cc1ccc(NC2=C(N3CCCCC3)C(=O)c3ccccc3C2=O)cc1 | 13µM* | -1% | -14%
CCOC(=O)CC1(NC(=O)C2CCC(=O)N(Cc3ccccc3F)C2)CCCCC1 (stereo unspecified) | -2% | ? | 70%
Cc1ccc(-c2nc(CS(=O)CC(=O)NC3CCCCC3)c(C)o2)cc1 (stereo unspecified) | 13µM* | 0% | 72%
COc1ccccc1NC(=O)N(Cc1ccco1)Cc1cc2c(C)ccc(C)c2[nH]c1=O | 32µM* | -2% | 9%
O=C(/C=C/c1ccco1)Oc1cc(Br)cc(/C=N/NC(=O)c2ccccc2O)c1 | -6% | -11% | -32%
CC(C)Oc1ccc(CNC(=O)c2ccc(CS(=O)Cc3ccccc3Cl)o2)cc1 (stereo unspecified) | 45µM* | 4% | .
CCCN(CC(=O)Nc1ccccc1OC)C(=O)c1ccc(S(=O)(=O)Nc2ccccc2)cc1 | -6% | -21% | -9%
COc1cc(CN2CCN(CCc3ccccc3)C(CCO)C2)cc(OC)c1 (stereo unspecified) | -13% | -2% | 14%
CC(C)c1ccc(S(=O)(=O)N(C)C2(C)CCS(=O)(=O)C2)cc1 (stereo unspecified) | -15% | -4% | -3%
Nc1c(C(=O)NCC2CCCO2)sc2nc3c(c(-c4ccco4)c12)CC/C3=C\c1ccco1 (stereo unspecified) | 18µM* | -6% | 0%
CCOc1cc(/C=N/NC(=O)c2ccncc2)ccc1OC(=O)c1ccccc1 | -16% | 3% | 80%
CCCCn1c(N)c(N(CCOC)C(=O)c2ccc3c(c2)C(=O)N(c2ccccc2Cl)C3=O)c(=O)[nH]c1=O | . | . | 33%
CN(Cc1ccccc1)S(=O)(=O)c1nnc(NC(=O)c2cccc(Cl)c2)s1 | -22% | 22% | .
Cc1ccc(-n2nc(C)c3c2OC(N)=C(C#N)C3c2ccco2)cc1 (stereo unspecified) | 40µM* | -8% | -24%
COc1cccc(-c2nc(CS(=O)(=O)CC(=O)NCCC(C)C)c(C)o2)c1 | 45µM* | 0% | 51%
CC(C)NC1=C(Cl)C(=O)c2ccccc2C1=O | 28µM* | ? | -15%
CCCCCCc1c(C)c2c(cc(C)c3c(C)c(C)oc32)oc1=O | -1% | -1% | .
Cc1nc2sc(C(c3ccco3)N3CC(C)OC(C)C3)c(O)n2n1 (stereo unspecified) | 45µM* | ? | 12%
Cc1ccc(S(=O)(=O)N2CCN(C(=O)Cn3c(=O)cnc4ccccc43)CC2)cc1 | -3% | ? | 1%
Cc1ccc(S(=O)(=O)N2CCN(C(=O)COC(=O)c3cnc(C)cn3)CC2)c(C)c1 | 1% | -12% | ?
SMILES | Sm TGR inh | AmpC inh detg | AmpC no deterg
O=C(NN=Cc1ccccc1OC(F)F)c1ccc(NS(=O)(=O)c2cccs2)cc1 | . | . | 16µM*
CCc1ccc(N2C(=O)NC(=O)/C(=C\c3cc(C)n(-c4cc(C(=O)O)cc(C(=O)O)c4)c3C)C2=O)cc1 | 8.9µM* | 0% | -18%
NC(N)=NS(=O)(=O)c1ccc(NC(=S)NC(=O)/C=C/c2ccco2)cc1 | -36% | ? | -9%
COc1ccc(C(=O)NCC(=O)OCC(=O)N2N=C(c3ccc(Cl)cc3)CC2c2ccco2)cc1OC (stereo unspecified) | -17% | -1% | 170%
CCN(CC)c1ccc(C2C(C(=O)Nc3ccccc3C)=C(C)Nc3ncnn32)cc1 (stereo unspecified) | 4% | 5% | .
CCCN(CC(=O)Nc1ccccc1C)C(=O)CCl | 14µM* | 4% | -18%
O=C(NCCN1CCN(Cc2ccccc2)CC1)C1c2ccccc2C(=O)N2CCc3ccccc3C12 (stereo unspecified) | -31% | ? | 63%
Cc1ccc2[nH]c(=O)c(C(c3nnnn3Cc3ccccc3)N3CCc4ccccc43)cc2c1 (stereo unspecified) | 20µM* | 2% | -22%
CC(=O)NS(=O)(=O)c1ccc(NC(=S)NC(=O)c2ccco2)cc1 | 0% | -8% | -5%
Cc1ccc(F)c(C2C3C=CCC(c4cccc(-c5ccc(N(C)C)cc5)c4)C3C(=O)N2Cc2ccccc2)c1 (stereo unspecified) | 0% | 2% | -19%
CC(=O)c1sc(C(=O)O)c(-c2ccco2)c1-c1ccco1 | 20µM* | -7% | -23%
Cc1ccc(NC(=O)C2Cc3ccccc3CN2C(=O)c2ccco2)cc1S(=O)(=O)N(C)C (stereo unspecified) | 40µM* | 0% | -22%
CS(=O)(=O)c1ccc(C(=O)Nc2ccc(N3CCOCC3)cc2)c(Cl)c1 | -16% | -2% | -13%
O=C(NC(=S)Nc1ccccc1C(=O)O)c1cncc(Br)c1 | 4% | ? | -31%
Cc1ccc(NC(=O)Nc2cc(S(C)(=O)=O)ccc2Cl)cc1 | 3% | 3% | -37%
COc1cccc([C@@H]2CC=C(C(=O)O)CN2S(=O)(=O)c2ccc(C)cc2)c1 | -27% | -6% | -10%
CCOC(=O)C(C)Sc1ncc(OC)c(=O)[nH]1 (stereo unspecified) | 5% | -2% | 0.16µM*
Cc1ccc(-c2cc3nccc(-c4cc([N+](=O)[O-])ccc4O)n3n2)cc1 | -2% | -3% | .
CCS(=O)(=O)c1nc(S(=O)(=O)c2ccc(Cl)cc2)c(N2CCc3ccccc3C2)s1 | ? | ? | -27%
COc1ccc(CCn2c(C)c(C(C)=O)c3cc(OC(=O)c4ccco4)ccc32)cc1OC | -10% | 2% | 8%
CCCOc1ccc(N2C(=O)CC(NNC(=O)c3ccc(COc4ccccc4)o3)C2=O)cc1 (stereo unspecified) | ? | 3% | 10%
CCOc1ccc(CCNC(=O)c2sc3ncccc3c2-n2c(C)ccc2C)cc1 | 21% | 23% | .
CCn1c(CCNC(=O)c2ccc(F)cc2)nc2ccccc21 | 0% | -8% | -2%
CCOc1ccc(CN2CCNC(=O)C2CC(=O)N(C)C2CCCCC2)cc1 (stereo unspecified) | ? | -5% | 62%
CN(C)S(=O)(=O)c1ccc(C(=O)NCC[N+]2(C)CCCCCC2)o1 | 10% | -14% | -18%
SMILES | Sm TGR inh | AmpC inh detg | AmpC no deterg
O=[N+]([O-])c1ccc(S(=O)(=O)N/N=C/c2ccco2)cc1 | -15% | 1% | -30%
CC1C(=O)O[C@@H]2C[C@@H](C)[C@@H]3CCC(=O)[C@@]3(C)[C@@H](O)[C@H]12 (stereo partly specified) | 7% | 4% | -1%
C=CCN(CC=C)C(=O)CN1C(=O)NC(C)(c2ccc3cc(OC)ccc3c2)C1=O (stereo unspecified) | -3% | 0% | 53%
CC1(C)Cc2c(C#N)c(N)n(-c3ccccc3)c(=S)c2CO1 | -13% | -3% | -4%
Cc1cccnc1NC1(C(F)(F)F)N=C2SCCN2C1=O (stereo unspecified) | 14% | 3% | -14%
Cc1ccc(N/N=C(\Cc2nc3ccccc3[nH]2)c2ccccc2)cc1 | 40µM* | -8% | -28%
Cc1cc(C(=O)OCC(=O)NC2CCCCC2C)c2ccccc2n1 (stereo unspecified) | . | . | 1%
O=C(NCC1CCCO1)C(=O)NCC(c1ccco1)N1CCN(c2ccccc2)CC1 (stereo unspecified) | 5% | -3% | 41%
COc1ccc(OC)c(CCNC(=O)Cn2sc3nc(C)cc(C)c3c2=O)c1 | ? | 50µM* | ?
